From PubChem BioAssay
KB-3-1 tox: kills parental KB-3-1 adenocarcinoma cells; KB-3-1 viability, CellTiter-Glo ATP luminescence, 72 h; Potency, µM (highest dose often 46.1 µM), hits mostly cytotoxic; 400,000 compounds, 1.4% hits; further: nearly all actives have a fitted effect of over 60% in size
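Luminescent ATP read-out (CellTiter-Glo) measures survival of drug-naive KB-3-1 cells after 72 h compound exposure at 37 °C. Titration series was screened from lowest to highest concentration, with DMSO vehicle plates as background controls.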
HT1080-NT tox: kills 2HG-producing HT-1080-NT fibrosarcoma cells. 360,000 compounds, 1.6% hits. AID 686970. HT-1080-NT fibrosarcoma viability, CellTiter-Glo ATP luminescence, 48 h. Potency, µM (doses to about 46.1 µM), for inactives: at the highest dose activity, negative = less viability, usual class: cytotoxic;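 further: NT is the 2HG producing partner of a matched IDH1 knockdown line; 0% = DMSO-treated cells and -100% = media-only wells without cells; nearly all actives have a fitted effect of over 55% in size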
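HT-1080-NT; 750 cells/well; 5% FBS RPMI; 48 h compound, 37 degrees C; CellTiter-Glo luminescence; curve fitting and curve-class assignment.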
KB-V1 MDR tox: kills drug-selected multidrug resistant KB-V1 cells; 400,000 compounds, 3.4% hits; Potency, µM (top dose mostly 46.1 µM), hits mostly cytotoxic; KB-V1 MDR cells viability, CellTiter-Glo, 72 h; AID 1347076; further: nearly all actives have a fitted effect of over 60% in size
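Readout: CellTiter-Glo luminescence, 10 min after addition. Cells: KB-V1 MDR subline, 72 h at 37 degrees C with compound. Analysis: corrected, normalized data fitted to concentration-effect curves.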
HT1080 IDH1KD tx: HT-1080 IDH1 knockdown cell toxicity (counter line); HT-1080 IDH1 knockdown viability, ATP luminescence, 48 h; Potency, µM (top dose mostly 46.1 µM), inactives show top-dose activity, negative = toxicity, actives largely listed as cytotoxic; 360,000 compounds, 2% hits;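 further: 0% = DMSO wells and -100% = cell-free medium wells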
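In this qHTS, HT-1080 cells depleted of IDH1 are exposed for 48 h at 37 °C to compound titrations. Toxicity is scored from CellTiter-Glo luminescence, with DMSO as full viability and medium alone as none.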
TDP1 cell CPT: growth inhibition of DT40 Tdp1-/-;hTDP1 cells with camptothecin (screen for TDP1 inhibitors); chicken DT40 Tdp1-/-;hTDP1 cells + 20 nM CPT, ATP luminescence, 48 h; Potency, µM (titrated, usually from 46.2 µM), for the others: top-dose activity change, negative = growth inhibition, usual class: inhibitors; 420,000 compounds, 12% hits; AID 686979; further: nearly all actives have a fitted effect of over 55% in size
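Chicken DT40 Tdp1-/- cells stably complemented with human TDP1 were seeded at 400 cells/well in medium containing 20 nM camptothecin, exposed to pin-transferred compounds, and grown at 37 °C for at least 48 hr. Viability was read as ATP luminescence.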
DT40 TDP1 no CPT: qHTS for Inhibitors of human tyrosyl-DNA phosphodiesterase 1 (TDP1): qHTS in cells in absence of CPT | DT40 Tdp1-/- hTDP1 cells, no CPT, ATP luminescence, 48 h | Potency, µM (series often up to 46.2 µM), inactives show top-dose activity change, negative = growth inhibition, usual class: inhibitors | 420,000 compounds, 15% hits; further: nearly all actives have a fitted effect of over 55% in size
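No-CPT arm: Tdp1-/-;hTDP1 DT40 cells (400/well) plus compounds, incubated ≥48 hr at 37 °C. Readout CellTiter-Glo luminescence.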
* = called active by the depositor. Hits are enriched below; roughly 19% of the tested compounds scored in any of these assays. The call rests on the fitted dose curve; in most records, active means well fitted curve in the direction sought with a large enough effect; inconclusive means small, poorly fitted or top-dose-only effect, or another doubt; inactive means no such curve, though single readings can be large; an effect the other way counts as inactive or inconclusive. Unless noted, on the % scale 0 is the no-effect control and ±100 the full control effect; potency means the concentration at half of the fitted maximal effect.

How did Cc1cccc(N2CCN(c3nnnn3-c3ccccc3)CC2C)c1 (centres undefined) do in these assays?
KB-3-1 tox: inactive; HT1080-NT tox: 1%; KB-V1 MDR tox: inactive; HT1080 IDH1KD tx: -1%; TDP1 cell CPT: inconclusive; DT40 TDP1 no CPT: inconclusive

How did CC(=O)N1CCN(Cc2nc3cc([N+](=O)[O-])ccc3n2C)CC1 do in these assays?
KB-3-1 tox: inactive; HT1080-NT tox: 1%; KB-V1 MDR tox: inactive; HT1080 IDH1KD tx: 3%; TDP1 cell CPT: 6.5µM*; DT40 TDP1 no CPT: inconclusive

What do the screens show for `COc1ccc(N2Nc3n[nH]c(N)c3N2)cc1`?
KB-3-1 tox: inactive; HT1080-NT tox: 15%; KB-V1 MDR tox: inactive; HT1080 IDH1KD tx: 15%; TDP1 cell CPT: -14%; DT40 TDP1 no CPT: -29%

How did CC1CCCN(CC(O)COc2ccc(-c3ccccc3)cc2)C1 (centres undefined) do in these assays?
KB-3-1 tox: inconclusive; HT1080-NT tox: 18µM*; KB-V1 MDR tox: inactive; HT1080 IDH1KD tx: inconclusive; TDP1 cell CPT: inconclusive; DT40 TDP1 no CPT: inconclusive

What do the screens show for `CCCOc1ccc(C2C(C(=O)c3ccco3)=C(O)C(=O)N2CCCn2ccnc2)cc1OC` (centres undefined)?
KB-3-1 tox: inactive; HT1080-NT tox: 4%; KB-V1 MDR tox: inconclusive; HT1080 IDH1KD tx: 6%; TDP1 cell CPT: -11%; DT40 TDP1 no CPT: 6%

How did CCOCCCNC(=O)c1ccc2c(c1)ncn2-c1ccc(C)cc1C do in these assays?
KB-3-1 tox: inactive; HT1080-NT tox: 3%; KB-V1 MDR tox: inactive; HT1080 IDH1KD tx: -1%; TDP1 cell CPT: -26%; DT40 TDP1 no CPT: 16µM*

Results for O=C(c1ccco1)N1CCN(C(=O)N2c3ccccc3Sc3ccccc32)CC1 ?
KB-3-1 tox: 0.52µM*; HT1080-NT tox: inconclusive; KB-V1 MDR tox: 0.65µM*; HT1080 IDH1KD tx: inconclusive; TDP1 cell CPT: 0.23µM*; DT40 TDP1 no CPT: 0.63µM*

How did CN(C)CCCNC(=O)c1ccc(-c2cc3nc(NCc4cccnc4)n(C)c(=O)c3s2)cc1 do in these assays?
KB-3-1 tox: inactive; HT1080-NT tox: 1%; KB-V1 MDR tox: inactive; HT1080 IDH1KD tx: 0%; TDP1 cell CPT: -27%; DT40 TDP1 no CPT: 0%

What do the screens show for `CC(=O)Nc1cccc(-c2csc(C(C)(O)c3cccc(F)c3)n2)c1` (centres undefined)?
KB-3-1 tox: inactive; HT1080-NT tox: -21%; KB-V1 MDR tox: inactive; HT1080 IDH1KD tx: -9%; TDP1 cell CPT: 23µM*; DT40 TDP1 no CPT: inconclusive

How did COc1ccccc1NC(=O)CSc1ncn(-c2ccccc2)n1 do in these assays?
KB-3-1 tox: inactive; HT1080-NT tox: -4%; KB-V1 MDR tox: 16µM*; HT1080 IDH1KD tx: -1%; TDP1 cell CPT: -12%; DT40 TDP1 no CPT: inconclusive

Results for CN(C)c1cc2c3ccccc3ccc2c2ccccc12 ?
KB-3-1 tox: inactive; KB-V1 MDR tox: inactive; TDP1 cell CPT: inconclusive; DT40 TDP1 no CPT: 16µM*

What do the screens show for `CCOC(=O)[C@H]1[C@H]2COc3ccc(Cl)cc3[C@@H]2N2C(=O)CN(Cc3ccc(OC)cc3)C(=O)[C@@]12C`?
KB-3-1 tox: inactive; HT1080-NT tox: 0%; KB-V1 MDR tox: inactive; HT1080 IDH1KD tx: -3%; TDP1 cell CPT: inconclusive; DT40 TDP1 no CPT: 18µM*

What do the screens show for `Cc1cc(C)c(C#N)c(N2CCN(C(=O)C3COc4ccccc4O3)CC2)n1` (centres undefined)?
KB-3-1 tox: inactive; HT1080-NT tox: -1%; KB-V1 MDR tox: inactive; HT1080 IDH1KD tx: -10%; TDP1 cell CPT: inconclusive; DT40 TDP1 no CPT: inconclusive

Results for O=Cc1cc2ccccc2nc1SCc1ccc(Cl)c(Cl)c1 ?
KB-3-1 tox: 4.6µM*; HT1080-NT tox: 4.1µM*; KB-V1 MDR tox: 5.8µM*; HT1080 IDH1KD tx: 5.8µM*; TDP1 cell CPT: 1µM*; DT40 TDP1 no CPT: 0.92µM*

How did COc1cc(/C=N/NC(=O)c2ccoc2C)cc(OC)c1O do in these assays?
KB-3-1 tox: inactive; HT1080-NT tox: 12%; KB-V1 MDR tox: inconclusive; HT1080 IDH1KD tx: 4%; TDP1 cell CPT: 0%; DT40 TDP1 no CPT: 9%

Results for COc1ccccc1N1CCN(C(=O)c2c(-c3c(F)cccc3Cl)noc2C)CC1 ?
KB-3-1 tox: inconclusive; HT1080-NT tox: inconclusive; KB-V1 MDR tox: inconclusive; HT1080 IDH1KD tx: inconclusive; TDP1 cell CPT: 23µM*; DT40 TDP1 no CPT: 13µM*

What do the screens show for `CC(C)=CCC/C(C)=C/CNC(=O)CC1C[C@H](C(=O)N2CCCCC2)[C@@]2(C)c3[nH]c4ccccc4c3CCN2C1=O` (some centres undefined)?
KB-3-1 tox: inactive; HT1080-NT tox: -2%; KB-V1 MDR tox: inactive; HT1080 IDH1KD tx: 3%; TDP1 cell CPT: 21µM*; DT40 TDP1 no CPT: 13µM*

What do the screens show for `C=CCNc1nc(-c2sc(NC(C)=O)nc2C)cs1`?
KB-3-1 tox: inactive; HT1080-NT tox: -2%; KB-V1 MDR tox: inconclusive; HT1080 IDH1KD tx: -20%; TDP1 cell CPT: 10µM*; DT40 TDP1 no CPT: 16µM*

How did COc1ccc(NC(C)=O)cc1NC(=O)C1CCN(C(=O)Nc2ccccc2)CC1 do in these assays?
KB-3-1 tox: inactive; HT1080-NT tox: 0%; KB-V1 MDR tox: inactive; HT1080 IDH1KD tx: -8%; TDP1 cell CPT: 10%; DT40 TDP1 no CPT: 4%

What do the screens show for `COc1ccc(NS(=O)(=O)c2ccc(C)c(C(=O)N3CCCCCCC3)c2)cc1`?
KB-3-1 tox: inactive; HT1080-NT tox: -7%; KB-V1 MDR tox: inconclusive; HT1080 IDH1KD tx: -9%; TDP1 cell CPT: inconclusive; DT40 TDP1 no CPT: inconclusive

How did CNc1n[nH]c(-c2ccccc2)n1 do in these assays?
KB-3-1 tox: inactive; HT1080-NT tox: 13%; KB-V1 MDR tox: inactive; HT1080 IDH1KD tx: 8%; TDP1 cell CPT: 3%; DT40 TDP1 no CPT: -4%

Results for Cc1ccc(S(=O)(=O)NC(=O)Nc2ccc(C)cc2C)cc1 ?
KB-3-1 tox: inactive; HT1080-NT tox: -3%; KB-V1 MDR tox: inactive; HT1080 IDH1KD tx: 3%; TDP1 cell CPT: 2%; DT40 TDP1 no CPT: -4%

How did O=C(N/C(=C/c1cccs1)C(=O)N1CCCCCC1)c1ccccc1 do in these assays?
KB-3-1 tox: inactive; HT1080-NT tox: 3%; KB-V1 MDR tox: 21µM*; HT1080 IDH1KD tx: 9%; TDP1 cell CPT: -2%; DT40 TDP1 no CPT: 0%

Results for COC(=O)[C@@]12CCCN1[C@H](c1ccc(-c3ccc4c(c3)OCO4)cc1)[C@H]1C(=O)N(C)C(=O)[C@H]12 ?
KB-3-1 tox: inactive; HT1080-NT tox: 9%; KB-V1 MDR tox: inactive; HT1080 IDH1KD tx: -3%; TDP1 cell CPT: inconclusive; DT40 TDP1 no CPT: inconclusive
